# In the supplement of paper PMC9801561:
# ± gives the standard deviation of the averaged measurements.
# Tests used:
# [1] = tested on: Escherichia coli Nissle 1917; test: area under OmniLog respiration curve over 48 h (OmniLog units x h); higher = more growth / nutrient utilisation; extreme values may be limits of the assay; settings: incubation: 48 h, 37 °C
# [2] = tested on: Escherichia coli Nissle 1917; test: DuctApe activity index of respiration/growth curve (0 no growth to 9 maximum) (index 0-9); higher = more growth / nutrient utilisation, active = 3 or more; extreme values may be limits of the assay; settings: incubation: 48 h, 37 °C
# [3] = nutrient role: C-Source, carboxylic acid
# [4] = nutrient role: C-Source, amino acid
# [5] = nutrient role: sole sulfur source (pyruvate carbon)
# [6] = nutrient role: C-Source, carbohydrate
# [7] = nutrient role: sole phosphorus source (pyruvate carbon)
# [8] = nutrient role: sole nitrogen source (pyruvate carbon)
# 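For DuctApe activity index of respiration/growth curve (0 no growth to 9 maximum) in this document: biolog PM4 phosphorus and sulfur plates, tetrazolium violet dye reduction read in the OmniLog every 15 min, kinetic curves scored by DuctApe, each plate run in triplicate.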
compound,measurement,setting,value
O=C(O)CO [Glycolic acid],area under OmniLog respiration curve,[1]; [3],7210 ± 370
same,DuctApe activity index,[2]; [3],7.67 (active)
O=C(O)[C@@H]1C[C@@H](O)CN1 [Hydroxy-L-Proline],area under OmniLog respiration curve,[1]; [4],94.1 ± 78
same,DuctApe activity index,[2]; [4],0 (inactive)
O=S(=O)(O)SSS(=O)(=O)O [Tetrathionate],area under OmniLog respiration curve,[1]; [5],7150 ± 120
same,DuctApe activity index,[2]; [5],7.67 (active)
OCC(O)C(O)C(O)CO (configuration not stated) [Adonitol],area under OmniLog respiration curve,[1]; [6],2610 ± 350
same,DuctApe activity index,[2]; [6],5 (active)
Nc1ncnc2c1ncn2[C@@H]1O[C@H](CO)[C@@H](O)[C@H]1OP(=O)(O)O [Adenosine 2`-Monophosphate],area under OmniLog respiration curve,[1]; [7],9880 ± 610
same,DuctApe activity index,[2]; [7],9 (active)
O=C(CO)[C@@H](O[C@H]1O[C@H](CO)[C@@H](O)[C@H](O)[C@H]1O)[C@H](O)[C@H](O)CO [Turanose],area under OmniLog respiration curve,[1]; [6],532 ± 350
same,DuctApe activity index,[2]; [6],0.333 (inactive)
NC(=O)NC1NC(=O)NC1=O (configuration not stated) [Allantoin],area under OmniLog respiration curve,[1]; [8],500 ± 670
same,DuctApe activity index,[2]; [8],1.67 (inactive)
C[C@H](O)C(=O)O [L-Lactic acid],area under OmniLog respiration curve,[1]; [3],7880 ± 510
same,DuctApe activity index,[2]; [3],8 (active)
Nc1ccn([C@@H]2O[C@H](CO)[C@@H](OP(=O)(O)O)[C@H]2O)c(=O)n1 [Cytidine 3`-Monophosphate],area under OmniLog respiration curve,[1]; [7],4.72
same,DuctApe activity index,[2]; [7],0 (inactive)
OC[C@@]12OC[C@@H](O1)[C@@H](O)[C@@H](O)[C@@H]2O [Sedoheptulosan],area under OmniLog respiration curve,[1]; [6],201 ± 160
same,DuctApe activity index,[2]; [6],1.33 (inactive)
C/C(=C/C(=O)O)C(=O)O [Citraconic acid],area under OmniLog respiration curve,[1]; [3],4.72
same,DuctApe activity index,[2]; [3],0 (inactive)
O=C(O)CC(O)C(=O)O (racemic) [DL-Malic acid],area under OmniLog respiration curve,[1]; [3],8150 ± 730
same,DuctApe activity index,[2]; [3],8 (active)
O=C(O)c1ccc(O)cc1 [4-Hydroxybenzoic acid],area under OmniLog respiration curve,[1]; [3],4.72
same,DuctApe activity index,[2]; [3],0 (inactive)
OC[C@H](O)C(O)[C@@H](O)CO [L-Arabitol],area under OmniLog respiration curve,[1]; [6],4.72
same,DuctApe activity index,[2]; [6],0 (inactive)
O=P(O)(O)OC[C@H]1OC(O)(CO)[C@@H](O)[C@@H]1O (stereo partly drawn) [D-Fructose-6-Phosphate],area under OmniLog respiration curve,[1]; [6],9900 ± 640
same,DuctApe activity index,[2]; [6],9 (active)
O=C(O)C(O)COP(=O)(O)O [D-3-Phospho-Glyceric acid],area under OmniLog respiration curve,[1]; [7],9300 ± 690
same,DuctApe activity index,[2]; [7],8.67 (active)
NCCOP(=O)(O)O [O-Phosphoryl-Ethanolamine],area under OmniLog respiration curve,[1]; [7],8740 ± 290
same,DuctApe activity index,[2]; [7],8.67 (active)
C=C(CC(=O)O)C(=O)O [Itaconic acid],area under OmniLog respiration curve,[1]; [3],4.72
same,DuctApe activity index,[2]; [3],0 (inactive)
O=C(O)CC[C@@H](C(=O)O)N1C(=O)c2ccccc2C1=O [N-Phthaloyl-L-Glutamic acid],area under OmniLog respiration curve,[1]; [8],4540 ± 1100
same,DuctApe activity index,[2]; [8],6 (active)
O=CO [Formic acid],area under OmniLog respiration curve,[1]; [3],112 ± 190
same,DuctApe activity index,[2]; [3],0.333 (inactive)
O=S(=O)(O)O [Sulfate],area under OmniLog respiration curve,[1]; [5],6810 ± 400
same,DuctApe activity index,[2]; [5],7.33 (active)
OC[C@@H](O)[C@@H](O[C@H]1O[C@H](CO)[C@@H](O)[C@H](O)[C@H]1O)[C@H](O)[C@@H](O)CO [Maltitol],area under OmniLog respiration curve,[1]; [6],4.72
same,DuctApe activity index,[2]; [6],0 (inactive)
C[C@H](O)[C@@H](N)C(=O)O [D-Threonine],area under OmniLog respiration curve,[1]; [4],291 ± 470
same,DuctApe activity index,[2]; [4],0.667 (inactive)
O=C(O)C(O)C(O)C(=O)O (configuration not stated) [m-Tartaric acid],area under OmniLog respiration curve,[1]; [3],4.72
same,DuctApe activity index,[2]; [3],0 (inactive)
OC[C@@H](O)[C@H](O)[C@H](O)[C@@H](O)CO [Dulcitol],area under OmniLog respiration curve,[1]; [6],3230 ± 100
same,DuctApe activity index,[2]; [6],6 (active)
CO[C@H]1O[C@H](CO)[C@@H](O)[C@H](O)[C@@H]1O [a-Methyl-D-Mannoside],area under OmniLog respiration curve,[1]; [6],16.9 ± 21
same,DuctApe activity index,[2]; [6],0 (inactive)
O=C(CO)[C@@H](O)[C@H](O)[C@H](O)CO[C@H]1O[C@H](CO)[C@@H](O)[C@H](O)[C@H]1O [Palatinose],area under OmniLog respiration curve,[1]; [6],174 ± 160
same,DuctApe activity index,[2]; [6],0 (inactive)
O=C[C@H](O)[C@@H](O)[C@H](O)[C@H](O)CO[C@@H]1O[C@H](CO)[C@@H](O)[C@H](O)[C@H]1O [Gentiobiose],area under OmniLog respiration curve,[1]; [6],475 ± 820
same,DuctApe activity index,[2]; [6],1 (inactive)
NC(N)=S [Thiourea],area under OmniLog respiration curve,[1]; [5],4830 ± 410
same,DuctApe activity index,[2]; [5],6.33 (active)
CO[C@@H]1O[C@H](CO)[C@H](O)[C@H](O)[C@H]1O [b-Methyl-D-Galactoside],area under OmniLog respiration curve,[1]; [6],6290 ± 550
same,DuctApe activity index,[2]; [6],7 (active)
C[C@@H](O)[C@H](O)[C@H](O)[C@@H](O)C=O [D-Fucose],area under OmniLog respiration curve,[1]; [6],21 ± 25
same,DuctApe activity index,[2]; [6],0 (inactive)
NCCCCCC(=O)O [e-Amino-N-Caproic acid],area under OmniLog respiration curve,[1]; [8],1240 ± 1000
same,DuctApe activity index,[2]; [8],2.33 (inactive)
Nc1nc2c(ncn2[C@@H]2O[C@H](COP(=O)(O)O)[C@@H](O)[C@H]2O)c(=O)[nH]1 [Guanosine 5`-Monophosphate],area under OmniLog respiration curve,[1]; [7],9210 ± 900
same,DuctApe activity index,[2]; [7],8.67 (active)
NC(N)=O,area under OmniLog respiration curve,[1]; [8],4.72
same,DuctApe activity index,[2]; [8],0 (inactive)
CCCCCCCCCC(=O)O [Capric acid],area under OmniLog respiration curve,[1]; [3],14.2 ± 6.8
same,DuctApe activity index,[2]; [3],0 (inactive)
C[N+](C)(C)CCOP(=O)(O)O [Phosphoryl Choline],area under OmniLog respiration curve,[1]; [7],8840 ± 430
same,DuctApe activity index,[2]; [7],8.67 (active)
